The target of assay [1] is Platelet-derived growth factor receptor beta (Homo sapiens) (UniProt P09619). The following applies: at 1 µM.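 Note: each value is a mean percent inhibition.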
Assay [2] concerns the target Tyrosine-protein kinase FRK (Homo sapiens) (UniProt P42685). As to conditions: at 0.1 µM.
Assay [3] has the same target. The following applies: at 1 µM.
In assay [4] the target is Protein-tyrosine kinase 2-beta (Homo sapiens) (UniProt Q14289). As to conditions: at 0.1 µM.
Assay [5] shares this target. As to conditions: at 1 µM.
Assay [6] deals with Proto-oncogene tyrosine-protein kinase receptor Ret (Homo sapiens) (UniProt P07949). As to conditions: at 0.1 µM.
Assay [7] has the same target. As to conditions: at 1 µM.
The subject of assay [8] is Proto-oncogene tyrosine-protein kinase receptor Ret (Homo sapiens), P07949 [V804L]. The following applies: at 0.1 µM.
For assay [9] the test system is unchanged. As to conditions: at 1 µM.
The test system of assay [10] is Proto-oncogene tyrosine-protein kinase receptor Ret (Homo sapiens), P07949 [Y791F]. The following applies: at 0.1 µM.
Assay [11] has the same test system. As to conditions: at 1 µM.
The target of assay [12] is Macrophage-stimulating protein receptor (Homo sapiens) (UniProt Q04912). The following applies: at 0.1 µM.
Assay [13] shares this target. As to conditions: at 1 µM.
For assay [14], the target named is Proto-oncogene tyrosine-protein kinase ROS (Homo sapiens) (UniProt P08922). The following applies: at 0.1 µM.
For assay [15] the target is unchanged. As to conditions: at 1 µM.
Assay [16] addresses Proto-oncogene tyrosine-protein kinase Src (Homo sapiens) (UniProt P12931). As to conditions: at 0.1 µM.
Assay [17] shares this target. The following applies: at 1 µM.
For assay [18], the target named is Tyrosine-protein kinase Srms (Homo sapiens) (UniProt Q9H3Y6). As to conditions: at 0.1 µM.
The target is the same in assay [19]. The following applies: at 1 µM.
For assay [20], the target named is Tyrosine-protein kinase SYK (Homo sapiens) (UniProt P43405). The following applies: at 0.1 µM.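 Note: reported percentages are mean inhibition values for SYK.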

The values below come from ChEMBL document CHEMBL1961873, “Compounds: GSK PKIS; Assays: Nanosyn kinase panel” (2012).

As usually defined, the inhibition is the change of the read-out against control, counted positive when it falls.

Proto-oncogene tyrosine-protein kinase receptor Ret (Homo sapiens), sequence (P07949 whole entry): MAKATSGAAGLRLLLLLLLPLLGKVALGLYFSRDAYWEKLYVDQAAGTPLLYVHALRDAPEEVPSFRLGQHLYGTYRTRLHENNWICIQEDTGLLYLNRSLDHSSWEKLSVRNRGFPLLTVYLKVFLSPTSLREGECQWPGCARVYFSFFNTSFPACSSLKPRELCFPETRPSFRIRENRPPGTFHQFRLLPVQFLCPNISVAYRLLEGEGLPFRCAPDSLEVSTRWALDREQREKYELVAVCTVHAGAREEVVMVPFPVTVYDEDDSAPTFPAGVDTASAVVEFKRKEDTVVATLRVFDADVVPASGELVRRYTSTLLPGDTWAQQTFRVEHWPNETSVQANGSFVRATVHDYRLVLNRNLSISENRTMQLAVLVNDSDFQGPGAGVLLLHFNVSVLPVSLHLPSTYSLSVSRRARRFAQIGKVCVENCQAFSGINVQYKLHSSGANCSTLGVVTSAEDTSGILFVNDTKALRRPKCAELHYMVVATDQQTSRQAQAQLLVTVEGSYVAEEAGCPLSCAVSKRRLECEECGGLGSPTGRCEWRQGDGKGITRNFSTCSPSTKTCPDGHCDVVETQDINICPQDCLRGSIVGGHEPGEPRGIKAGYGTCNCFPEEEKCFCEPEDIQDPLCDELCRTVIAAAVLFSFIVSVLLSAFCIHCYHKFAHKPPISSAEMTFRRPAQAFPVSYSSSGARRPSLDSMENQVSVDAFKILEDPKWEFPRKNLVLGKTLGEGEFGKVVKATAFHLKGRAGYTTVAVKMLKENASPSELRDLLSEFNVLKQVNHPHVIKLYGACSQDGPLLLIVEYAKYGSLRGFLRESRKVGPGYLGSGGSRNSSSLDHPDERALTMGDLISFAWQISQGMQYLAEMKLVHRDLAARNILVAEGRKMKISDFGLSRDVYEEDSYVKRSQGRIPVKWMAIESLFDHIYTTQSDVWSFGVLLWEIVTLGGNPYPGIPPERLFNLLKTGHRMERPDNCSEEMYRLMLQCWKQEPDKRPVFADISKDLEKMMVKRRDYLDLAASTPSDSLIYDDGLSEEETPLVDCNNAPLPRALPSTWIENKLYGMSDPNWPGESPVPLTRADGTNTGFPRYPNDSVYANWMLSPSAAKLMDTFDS
Proto-oncogene tyrosine-protein kinase receptor Ret (Homo sapiens), P07949 [V804L], sequence (P07949 whole entry V804L): as the sequence (P07949 whole entry) above, with V804L counted along it
Proto-oncogene tyrosine-protein kinase Src (Homo sapiens), sequence (P12931 2-536 limits assumed): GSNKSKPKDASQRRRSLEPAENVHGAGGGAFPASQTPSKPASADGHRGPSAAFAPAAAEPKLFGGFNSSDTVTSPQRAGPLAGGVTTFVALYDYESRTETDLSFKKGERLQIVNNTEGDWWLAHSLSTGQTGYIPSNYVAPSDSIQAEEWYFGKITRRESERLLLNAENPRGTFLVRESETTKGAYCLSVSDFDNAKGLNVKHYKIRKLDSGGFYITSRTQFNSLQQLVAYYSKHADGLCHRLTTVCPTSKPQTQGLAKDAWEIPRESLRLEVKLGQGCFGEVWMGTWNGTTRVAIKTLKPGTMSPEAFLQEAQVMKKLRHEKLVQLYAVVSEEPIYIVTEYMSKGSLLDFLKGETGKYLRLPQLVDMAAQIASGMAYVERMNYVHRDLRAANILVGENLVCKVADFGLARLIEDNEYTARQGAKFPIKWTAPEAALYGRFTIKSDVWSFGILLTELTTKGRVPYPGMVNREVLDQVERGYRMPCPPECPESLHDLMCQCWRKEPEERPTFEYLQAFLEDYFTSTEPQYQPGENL
Protein-tyrosine kinase 2-beta (Homo sapiens), sequence (Q14289 whole entry, looked up): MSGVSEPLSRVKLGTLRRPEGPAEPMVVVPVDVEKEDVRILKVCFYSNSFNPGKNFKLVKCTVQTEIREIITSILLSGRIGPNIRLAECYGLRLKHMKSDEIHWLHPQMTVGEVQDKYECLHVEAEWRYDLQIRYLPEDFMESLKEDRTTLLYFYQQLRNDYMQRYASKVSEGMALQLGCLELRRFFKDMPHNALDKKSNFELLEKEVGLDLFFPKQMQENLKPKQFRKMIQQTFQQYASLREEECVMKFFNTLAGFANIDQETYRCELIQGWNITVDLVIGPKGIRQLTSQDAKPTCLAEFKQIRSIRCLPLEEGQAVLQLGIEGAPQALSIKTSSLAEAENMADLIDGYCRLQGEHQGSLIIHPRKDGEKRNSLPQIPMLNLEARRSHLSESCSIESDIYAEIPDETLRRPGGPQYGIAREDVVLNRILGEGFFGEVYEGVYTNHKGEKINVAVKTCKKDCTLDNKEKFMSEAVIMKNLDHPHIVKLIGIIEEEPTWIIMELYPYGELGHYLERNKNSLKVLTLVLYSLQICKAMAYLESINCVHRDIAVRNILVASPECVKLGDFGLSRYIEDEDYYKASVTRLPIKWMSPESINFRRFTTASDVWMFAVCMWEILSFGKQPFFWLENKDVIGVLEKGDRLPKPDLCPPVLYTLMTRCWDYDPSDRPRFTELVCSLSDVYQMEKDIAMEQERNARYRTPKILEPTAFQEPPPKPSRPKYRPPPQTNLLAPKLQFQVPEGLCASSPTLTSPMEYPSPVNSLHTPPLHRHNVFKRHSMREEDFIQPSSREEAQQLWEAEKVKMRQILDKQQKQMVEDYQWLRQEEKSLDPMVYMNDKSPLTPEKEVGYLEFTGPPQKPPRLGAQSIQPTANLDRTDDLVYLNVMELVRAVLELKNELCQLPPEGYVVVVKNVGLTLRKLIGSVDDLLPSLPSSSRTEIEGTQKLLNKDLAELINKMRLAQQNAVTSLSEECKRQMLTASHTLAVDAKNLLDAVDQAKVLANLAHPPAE
Tyrosine-protein kinase FRK (Homo sapiens), sequence (P42685 whole entry): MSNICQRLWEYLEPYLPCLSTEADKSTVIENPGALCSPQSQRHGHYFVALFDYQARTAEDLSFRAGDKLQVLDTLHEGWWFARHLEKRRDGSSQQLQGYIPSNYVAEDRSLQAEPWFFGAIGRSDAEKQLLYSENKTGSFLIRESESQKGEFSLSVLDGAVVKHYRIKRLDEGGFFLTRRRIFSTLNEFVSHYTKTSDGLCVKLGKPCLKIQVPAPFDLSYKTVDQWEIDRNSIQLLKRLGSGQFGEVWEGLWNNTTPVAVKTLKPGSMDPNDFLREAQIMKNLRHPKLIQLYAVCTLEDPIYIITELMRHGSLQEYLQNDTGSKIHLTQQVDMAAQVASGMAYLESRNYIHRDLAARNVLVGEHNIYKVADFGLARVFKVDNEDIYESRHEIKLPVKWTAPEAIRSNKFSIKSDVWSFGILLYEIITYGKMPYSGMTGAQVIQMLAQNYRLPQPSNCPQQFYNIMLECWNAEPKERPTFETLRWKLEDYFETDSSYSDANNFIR
Tyrosine-protein kinase Srms (Homo sapiens), sequence (Q9H3Y6 whole entry): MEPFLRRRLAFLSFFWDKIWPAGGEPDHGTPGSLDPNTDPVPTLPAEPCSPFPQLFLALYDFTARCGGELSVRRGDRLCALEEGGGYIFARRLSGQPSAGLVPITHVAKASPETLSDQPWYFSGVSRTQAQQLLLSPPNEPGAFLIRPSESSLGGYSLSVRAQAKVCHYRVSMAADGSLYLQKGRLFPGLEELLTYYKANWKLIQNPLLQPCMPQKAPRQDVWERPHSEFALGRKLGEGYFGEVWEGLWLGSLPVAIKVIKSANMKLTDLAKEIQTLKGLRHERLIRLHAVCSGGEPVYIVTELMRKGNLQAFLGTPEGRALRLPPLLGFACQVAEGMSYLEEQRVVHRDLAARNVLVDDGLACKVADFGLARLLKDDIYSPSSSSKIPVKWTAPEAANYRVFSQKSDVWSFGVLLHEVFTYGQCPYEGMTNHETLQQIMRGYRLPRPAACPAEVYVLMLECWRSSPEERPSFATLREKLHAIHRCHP
Proto-oncogene tyrosine-protein kinase receptor Ret (Homo sapiens), P07949 [Y791F], sequence (P07949 whole entry Y791F): as the sequence (P07949 whole entry) above, with Y791F counted along it
Platelet-derived growth factor receptor beta (Homo sapiens), sequence (P09619 whole entry): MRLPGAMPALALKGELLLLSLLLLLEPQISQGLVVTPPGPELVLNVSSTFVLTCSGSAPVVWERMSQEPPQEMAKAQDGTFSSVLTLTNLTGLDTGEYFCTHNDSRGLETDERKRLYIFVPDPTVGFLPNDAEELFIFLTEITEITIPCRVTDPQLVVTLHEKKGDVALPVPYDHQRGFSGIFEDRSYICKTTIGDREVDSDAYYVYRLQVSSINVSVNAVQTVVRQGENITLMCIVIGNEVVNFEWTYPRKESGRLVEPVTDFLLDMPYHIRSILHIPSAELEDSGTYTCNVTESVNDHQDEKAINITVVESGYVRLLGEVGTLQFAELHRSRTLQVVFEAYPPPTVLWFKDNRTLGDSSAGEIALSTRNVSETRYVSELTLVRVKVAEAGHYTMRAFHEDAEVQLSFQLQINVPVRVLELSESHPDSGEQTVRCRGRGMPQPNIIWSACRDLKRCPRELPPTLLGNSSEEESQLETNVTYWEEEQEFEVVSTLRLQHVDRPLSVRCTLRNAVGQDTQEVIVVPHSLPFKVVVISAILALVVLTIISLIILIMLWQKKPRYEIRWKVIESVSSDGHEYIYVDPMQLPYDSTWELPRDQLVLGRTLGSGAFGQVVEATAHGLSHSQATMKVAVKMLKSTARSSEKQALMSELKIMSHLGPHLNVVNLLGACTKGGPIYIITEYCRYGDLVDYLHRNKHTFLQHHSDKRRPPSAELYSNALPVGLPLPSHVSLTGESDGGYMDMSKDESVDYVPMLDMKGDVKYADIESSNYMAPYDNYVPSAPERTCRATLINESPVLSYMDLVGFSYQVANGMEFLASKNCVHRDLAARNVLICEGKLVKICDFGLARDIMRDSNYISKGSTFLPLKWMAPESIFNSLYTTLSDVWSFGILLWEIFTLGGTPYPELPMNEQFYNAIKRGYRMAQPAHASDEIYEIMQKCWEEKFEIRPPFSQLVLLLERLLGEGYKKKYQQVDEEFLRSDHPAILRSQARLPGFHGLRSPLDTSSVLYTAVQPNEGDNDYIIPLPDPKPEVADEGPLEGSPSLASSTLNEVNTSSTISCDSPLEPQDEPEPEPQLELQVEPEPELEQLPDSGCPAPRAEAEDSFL

On to `CCn1c(-c2nonc2N)nc2c(C#CC(C)(C)O)ncc(OC3CCNCC3)c21`, for which the inhibition stood at 41.1% in [1]; 0.94% in assay [2]; 2.25% in assay [3]; 6.98% in assay [4]; 45.3% in [5]; 4.43% in assay [6]. Also, the inhibition in [7] was 10.3%; in assay [8], 1.1%; in assay [9], 4.05%; in [10], 1.51%; in assay [11] it was 17.1%; in assay [12], -2.24%. Further, the inhibition in [13] was determined as 0.48%; in [14], 7.34%; in [15], 6.9%; in [16], 7.32%; in assay [17], 11.4%; in assay [18] it was 0.02%. Besides, the inhibition in assay [19] stood at 1.37%; in assay [20], 2.08%.

For `Cc1cccc2c1NC(=O)/C2=N\Nc1ccc(S(N)(=O)=O)cc1`, the inhibition in assay [1] turned out to be 10.2%; in assay [2], 1.71%; in [3], 0.62%; in assay [4] it was 3.22%; in assay [5], 9.89%; in assay [6] it was 1.83%. For the same molecule, the inhibition in assay [7] was 5.76%; in assay [8] it was 3.14%; in [9] it was 7.11%; in assay [10] it was 2.74%; in [11] it was 18.8%; in assay [12], 4.93%. For the same molecule, the inhibition was 2.48% in assay [13]; 2.26% in [14]; 1.51% in assay [15]; 4.47% in assay [16]; 6.45% in [17]; -0.7% in assay [18]. The inhibition is -2.11% in assay [19] and 3.45% in [20].

For `O=S(=O)(CCNCc1ccc(-c2ccc3ncnc(Nc4ccc(OCc5cccc(F)c5)c(Cl)c4)c3c2)o1)c1ccccc1`, the inhibition is 12.2% in assay [1]; 4.29% in assay [2]; 3.5% in [3]; 5.1% in assay [4]; 12.9% in assay [5]; 6.34% in [6]. Also, the inhibition in [7] turned out to be 3.04%; in [8], 7.31%; in assay [9], 9.24%; in assay [10], 10.8%; in [11], 15.4%; in assay [12], 1.71%. Moreover, the inhibition in assay [13] is 2.9%; in assay [14], 4.44%; in assay [15], 6.24%; in assay [16], 9.13%; in assay [17], 8.52%; in assay [18], -1.84%. Moreover, the inhibition was -3.16% in [19] and -4.56% in assay [20].

On to `COc1cc(/C=N/Nc2ncnc3[nH]ncc23)ccc1O`, for which the inhibition was found to be 67% in assay [1]; 2.72% in [2]; 3.55% in assay [3]; 11.4% in [4]; 29.7% in assay [5]; 59% in assay [6]. The inhibition was 83.4% in [7]; 17.8% in assay [8]; 68.6% in [9]; 56.7% in assay [10]; 80.9% in assay [11]; -1.46% in [12]. The inhibition in assay [13] was 17%; in [14] it was 5.97%; in [15], 27%; in assay [16], 27.9%; in assay [17], 83.2%; in [18] it was -0.95%. In addition, the inhibition in assay [19] was 6.55%; in assay [20], -7.54%.

`Cc1ccc(O)cc1Nc1ccnc2cc(-c3ccccn3)ccc12`: the inhibition in [1] was determined as 87%; in [2], 18.9%; in [3], 68.2%; in assay [4] it was 10.1%; in [5] it was 17.6%; in assay [6], 84.2%. The inhibition was 89.8% in assay [7]; 4.72% in [8]; 3.44% in assay [9]; 92.3% in assay [10]; 93.5% in assay [11]; -2% in [12]. Also, the inhibition in assay [13] turned out to be 4.51%; in [14] it was 6.57%; in [15], 7.97%; in assay [16], 61%; in assay [17], 90.4%; in assay [18], 9.32%. In addition, the figures for the inhibition in [19] and in assay [20] were 39.8% and -5.01%, respectively.

As for `CNC(=O)c1cccc(C#Cc2cncnc2Nc2ccc(OCc3cccc(F)c3)c(Cl)c2)c1`, the inhibition in [1] was 14.1%; in assay [2], -0.32%; in [3], -0.09%; in assay [4], -0.72%; in assay [5], 5.17%; in assay [6], 1.18%. Further, the inhibition was found to be 11.6% in assay [7]; 2.44% in assay [8]; 12.6% in [9]; 0.02% in assay [10]; 20.7% in assay [11]; 0.58% in assay [12]. Also, the inhibition in [13] was 0.88%; in assay [14], -2.5%; in [15], 1.03%; in [16] it was -0.84%; in assay [17], 5.22%; in assay [18] it was 0.46%. The inhibition in assay [19] was 1.17%; in [20], -6.37%.

With `COc1cc2c(cc1Nc1nc(Nc3ccsc3C(N)=O)c3cc[nH]c3n1)N(C(=O)CN(C)C)CCC2(C)C`, the inhibition came out at 62.7% in assay [1]; 2.92% in assay [2]; 8.45% in assay [3]; 88.3% in assay [4]; 96.7% in assay [5]; 8.13% in assay [6]. Moreover, the inhibition in [7] was 14.1%; in assay [8] it was 12.9%; in assay [9] it was 38.1%; in [10] it was 8.97%; in assay [11], 18.7%; in [12], -4.25%. Further, the inhibition in assay [13] is 28.9%; in assay [14] it was 79.7%; in assay [15] it was 83.1%; in assay [16], 0.33%; in assay [17] it was 11.7%; in assay [18] it was -1.82%. In addition, the inhibition in assay [19] was -3.22%; in [20], -6.01%.

`c1cc(-c2cnn3nc(N4CCOCC4)ccc23)nc(NC2CC2)n1`: the inhibition in assay [1] was determined as 51.7%; in assay [2] it was 1.71%; in [3], 1.99%; in [4], 15.8%; in assay [5], 15.4%; in assay [6], 5.62%. The inhibition in assay [7] was 15.6%; in assay [8] it was 3.15%; in [9], 8.37%; in assay [10] it was 6.04%; in [11], 16.2%; in assay [12], -1.82%. In addition, the inhibition in assay [13] came out at 1.76%; in assay [14], 5.66%; in [15] it was 23.7%; in assay [16] it was 10.1%; in [17], 8.4%; in [18], 0.68%. Further, the values for the inhibition in assay [19] and in assay [20] were -0.4% and 3.54%, respectively.

On to `COC(=O)Nc1nc2ccc(Oc3ccc(NC(=O)Nc4cccc(Cl)c4)cc3)cc2[nH]1`, for which the inhibition is 28.7% in [1]; 0.45% in assay [2]; 0.48% in [3]; 0.45% in assay [4]; 5.25% in [5]; 52.1% in assay [6]. The inhibition was found to be 74.4% in assay [7]; 23.8% in assay [8]; 54.8% in assay [9]; 45.5% in assay [10]; 79.7% in [11]; 2.59% in assay [12]. Moreover, the inhibition in [13] is 6.24%; in assay [14], 1.51%; in assay [15] it was 2.59%; in assay [16] it was 4.21%; in assay [17], 1.43%; in assay [18] it was -2.84%. In addition, the figures for the inhibition in [19] and in [20] were -1.42% and 0.41%, respectively.

For `Fc1ccc(-c2nn3ncccc3c2-c2ccnc(Nc3ccc4c(c3)OCCO4)n2)cc1`, the inhibition in assay [1] amounted to 69.7%; in assay [2], 5.64%; in assay [3] it was 25.4%; in assay [4], 16.4%; in assay [5], 44%; in assay [6], 23.5%. Besides, the inhibition in [7] was 64.9%; in assay [8], 4.29%; in assay [9], 4.6%; in assay [10] it was 30.8%; in assay [11], 65.8%; in assay [12], -2.95%. The inhibition in [13] was 4.64%; in assay [14], 4.11%; in assay [15], 10.9%; in assay [16], 40.2%; in [17] it was 83.9%; in assay [18], -0.06%. For the same molecule, the inhibition in assay [19] was 9.83%; in assay [20], -5.37%.

As to `Nc1ncc(-c2cccc(S(N)(=O)=O)c2)c2scc(-c3ccc(F)c(Cl)c3)c12`, the inhibition was 53.4% in assay [1]; 2.22% in assay [2]; 14.2% in assay [3]; 2.23% in assay [4]; 20.8% in [5]; 11.8% in assay [6]. For the same molecule, the inhibition came out at 49% in assay [7]; 5.58% in [8]; 7.48% in [9]; 12.4% in assay [10]; 50.2% in [11]; 1.48% in [12]. In addition, the inhibition in assay [13] is 15.8%; in [14] it was -0.54%; in assay [15] it was 6.78%; in assay [16], 19.6%; in assay [17], 57.1%; in [18] it was -1.03%. The inhibition in assay [19] came out at 6.75%; in assay [20], 0.28%.

On to `CC1=C(C(=O)Nc2cc(Cl)c3[nH]ncc3c2)C(c2ccc(C(F)(F)F)cc2)CC(=O)N1` (stereo not given), for which the inhibition stood at 3.69% in assay [1]; 3.64% in assay [2]; 7.85% in assay [3]; 5.71% in assay [4]; 9.35% in [5]; 4.22% in assay [6]. In addition, the inhibition came out at 15.2% in [7]; 4.98% in assay [8]; 33.3% in assay [9]; 2.42% in assay [10]; 18.1% in assay [11]; 13.4% in assay [12]. The inhibition in assay [13] is 11.4%; in assay [14], 4.57%; in assay [15] it was 6.5%; in assay [16], 1.84%; in assay [17], 30.8%; in assay [18], -1.35%. The inhibition is 3.11% in assay [19] and -2.63% in assay [20].

Turning to `O=C(Nc1n[nH]c2cc(-c3ccc(F)cc3)ccc12)C1CC1`, the inhibition in assay [1] is 7.77%; in assay [2] it was 1.74%; in assay [3], 2.21%; in assay [4], 9.12%; in [5] it was 9.39%; in assay [6], 2.79%. Besides, the inhibition in assay [7] worked out at 3.73%; in assay [8] it was 2.36%; in assay [9], 3.06%; in assay [10], 4.2%; in assay [11], 2.03%; in assay [12], 3.73%. Also, the inhibition was 1.45% in assay [13]; 4.52% in assay [14]; 6.57% in assay [15]; 0.9% in [16]; 6.35% in assay [17]; -1.28% in [18]. Moreover, the inhibition in [19] is -0.73%; in [20] it was -3.9%.
